Laboratory results as given in the supplement of paper PMC13380429.

Test system: Vero E6 infected with SARS-CoV-2
Test: inhibition of SARS-CoV-2 cytopathic effect; higher = more antiviral protection, active = above 15
Conditions: 48 h

Measured: inhibition of SARS-CoV-2 cytopathic effect

O=C(O)COc1nn(Cc2ccccc2)c2ccccc12 [bendazac]
inactive: 1 nM -1.4% | 8.33 nM 2.21% | 100 nM 0.57% | 833.33 nM -1.97% | 10000 nM -2.52%

CC(C)(C)c1ccc(C(=O)CCCN2CCC(OC(c3ccccc3)c3ccccc3)CC2)cc1 [ebastine]
inactive: 1 nM 0.86% | 8.33 nM 1.48% | 100 nM 0.7% | 833.33 nM -2.23% | 10000 nM -4.94%

O=C(Nc1nc2cccc(-c3ccc(CN4CCS(=O)(=O)CC4)cc3)n2n1)C1CC1 [filgotinib]
inactive: 1 nM -1.13% | 8.33 nM -1.84% | 100 nM 4.15% | 833.33 nM 3.84% | 10000 nM -1.27%

C[C@@H](O)[C@H]1C(=O)N2C(C(=O)[O-])=C(SC3Cn4cnc[n+]4C3)[C@H](C)[C@H]12 (stereo not given in full) [biapenem]
inactive: 1 nM -2.15% | 8.33 nM -0.04% | 100 nM 0.1% | 833.33 nM 0.63% | 10000 nM -0.14%

CCCCOC(=O)c1ccccc1Nc1cccc(C(F)(F)F)c1 [ufenamate]
inactive: 1 nM 2.83% | 8.33 nM 2.78% | 100 nM 0.41% | 833.33 nM 1.79% | 10000 nM 0.16%

N#Cc1ccc(C(c2ccc(C#N)cc2)n2cncn2)cc1 [letrozole]
inactive: 1 nM -1.89% | 8.33 nM 4.26% | 100 nM 0.11% | 833.33 nM -2.14% | 10000 nM -1.61%

COc1ccc2nc3c(c(N)c2c1)CCCC3 [7-methoxytacrine]
inactive: 1 nM 0.9% | 8.33 nM 2.7% | 100 nM 0.06% | 833.33 nM 4.86% | 10000 nM 4.52%

Oc1c(Br)cc(Br)c2cccnc12 [broxyquinoline]
inactive: 1 nM -1.46% | 8.33 nM 2.01% | 100 nM -2.42% | 833.33 nM -2.35% | 10000 nM -5.91%

Oc1cc(O)cc(/C=C/c2ccc(O)c(O)c2)c1 [piceatannol]
inactive: 1 nM 2.41% | 8.33 nM -0.84% | 100 nM -0.97% | 833.33 nM 0.83% | 10000 nM 2.32%

COc1cc(C[C@H](C)[C@H](C)Cc2ccc3c(c2)OCO3)ccc1O [macelignan]
inactive: 1 nM 0.71% | 8.33 nM -0.62% | 100 nM 0.01% | 833.33 nM 2.57% | 10000 nM 1.91%

CCOC(=O)c1ccccc1OC(N)=O [ethyl-2-(carbamoyloxy)benzoate]
inactive: 1 nM -8.28% | 8.33 nM -7.77% | 100 nM -4.5% | 833.33 nM -2.39% | 10000 nM -3.35%

CCCC(CCC)C(=O)Nc1ccn([C@@H]2O[C@H](CO)[C@@H](O)C2(F)F)c(=O)n1
inactive: 1 nM -0.06% | 8.33 nM -1.71% | 100 nM -2.25% | 833.33 nM -0.4% | 10000 nM -4.21%

Oc1c(Cl)cc(Cl)c(Cl)c1Cc1c(O)c(Cl)cc(Cl)c1Cl [hexachlorophene]
inactive: 1 nM 0.56% | 8.33 nM 1.77% | 100 nM 0.2% | 833.33 nM 2.38% | 10000 nM 8.62%

Cn1cccc1/C=C1\C(=O)NC(=O)c2ccccc21
inactive: 1 nM 2.55% | 8.33 nM -0.08% | 100 nM -1.24% | 833.33 nM -2.42% | 10000 nM 5%

O=[N+]([O-])/N=C1\NCCN1Cc1ccc(Cl)nc1 [imidacloprid]
inactive: 1 nM 0.83% | 8.33 nM 5.02% | 100 nM 6.8% | 833.33 nM 5.42% | 10000 nM 3.01%

COc1ccccc1N1CCN(CCN2C(=O)c3ccccc3C(C)(C)C2=O)CC1
inactive: 1 nM 0.16% | 8.33 nM -2.9% | 100 nM 2.69% | 833.33 nM -0.3% | 10000 nM 0.21%

CN(C)CCCC1(c2ccc(F)cc2)OCc2cc(C#N)ccc21 (stereo not given) [citalopram]
inactive: 1 nM -0.29% | 8.33 nM 2.58% | 100 nM 1.49% | 833.33 nM -0.995% | 10000 nM -4.99%

N[C@@H](C(=O)O)[C@@H](OCc1ccccc1)C(=O)O.N[C@H](C(=O)O)[C@H](OCc1ccccc1)C(=O)O
inactive: 1 nM -0.96% | 8.33 nM 0.96% | 100 nM -0.27% | 833.33 nM -0.54% | 10000 nM 1.19%

C[S+](CC[C@H](N)C(=O)O)C[C@H]1O[C@@H](n2cnc3c(N)ncnc32)[C@H](O)[C@@H]1O (stereo not given in full) [ademetionine]
inactive: 1 nM -2.98% | 8.33 nM -1.8% | 100 nM -2.58% | 833.33 nM -0.06% | 10000 nM 0.19%
